MEKK3 PB1 HTS = modulators of MEKK3-MEK5 PB1 binding, primary screen, biochemical, wildtype MEKK3, multiplex bead flow cytometry, Alexa488-MEK5. 1.4% of 290,000 active. bead-based flow cytometry, Alexa488-MEK5 binding to MEKK3; actives lie on both sides; 0 = blocked by unlabeled MEK5, 100 = vehicle. binding response (% of control), % at 10 µM. Mitogen-activated protein kinase kinase kinase 3 (Homo sapiens), Q99759;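 active = binding response more than 3 SD above or below the average of its plate-row segment, actives on both sides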;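 also: Alexa488 bead fluorescence after subtracting the streptavidin-only scavenger bead signal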
Target sequence (Q99759 whole entry, looked up): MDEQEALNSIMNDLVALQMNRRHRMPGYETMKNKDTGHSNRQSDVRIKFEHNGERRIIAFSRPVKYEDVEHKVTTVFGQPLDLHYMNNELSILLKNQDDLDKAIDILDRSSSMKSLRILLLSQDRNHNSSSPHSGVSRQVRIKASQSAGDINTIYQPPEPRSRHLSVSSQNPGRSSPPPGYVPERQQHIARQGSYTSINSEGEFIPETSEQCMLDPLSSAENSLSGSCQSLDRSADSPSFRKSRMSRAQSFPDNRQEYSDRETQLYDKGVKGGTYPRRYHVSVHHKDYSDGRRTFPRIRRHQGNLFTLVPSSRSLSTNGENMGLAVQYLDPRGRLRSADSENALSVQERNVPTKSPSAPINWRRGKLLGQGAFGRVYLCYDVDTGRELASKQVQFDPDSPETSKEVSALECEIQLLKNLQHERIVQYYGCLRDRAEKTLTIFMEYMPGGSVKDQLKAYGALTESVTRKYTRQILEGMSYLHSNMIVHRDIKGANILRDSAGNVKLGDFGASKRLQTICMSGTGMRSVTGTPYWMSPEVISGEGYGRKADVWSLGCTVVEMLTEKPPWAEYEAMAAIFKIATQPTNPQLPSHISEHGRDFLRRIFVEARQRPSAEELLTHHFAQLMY
MEKK2 mut-MEK5 = MEK5 binding signal on mutant MEKK2 PB1, primary screen, biochemical, multiplex bead flow cytometry, Alexa488-MEK5 | AID 1530, 2009 | 0.35% of 290,000 active | Alexa488-MEK5 binding to MEKK2 mutant | percent response, % at 10 µM; in the data active = percent response above about 24%, passing the limit was not always enough
MEKK2 WT-MEK5 = modulators of MEK5 binding to wildtype MEKK2, primary screen, biochemical, multiplex bead flow cytometry, Alexa488-MEK5; Alexa488-MEK5 binding to MEKK2 WT; actives lie on both sides; binding response (% of control), % at 10 µM; 1.1% of 290,000 active; in the data active = binding response below about 67% or above about 130%
CRFBP-R2 agonist = agonists of CRF-BP/CRF-R2 complex, primary screen, cell-based, HEK293, calcium dye fluorescence, uHTS; AID 588473, 2011; activation, % at 13.2 µM; CRF-binding protein / CRF receptor 2 complex (human); 0.46% of 350,000 active; calcium dye fluorescence (FLIPR); percent of saturating CRF peptide response;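 active = activation of at least 50%, plus an integration ratio under a set limit after plate pattern correction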;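 also: plate controls were neutral control wells without compound for no effect and CRF at EC100 for full effect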
ABCB6 inh 2 = ABCB6 transporter inhibitors, primary screen, K562-ABCB6 cells, flow cytometry, MLPCN library; fluorescence ratio to DMSO, % at 10 µM; ATP-binding cassette sub-family B member 6 (Homo sapiens), Q9NP58; 0.19% of 360,000 active; K562-ABCB6 porphyrin accumulation, 1 h; active compounds read low; AID 602162, 2011;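 active = fluorescence ratio to DMSO below 75%, the collection mean minus 3 SD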;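 also: signal is porphyrin accumulated inside mitochondria; 100% equals median channel fluorescence of DMSO control wells; lower ratio means ABCB6 inhibition with less porphyrin fluorescence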
CRFBP-R2 block = antagonists of CRF-BP/CRF-R2 complex, primary screen, cell-based, HEK293, calcium dye fluorescence, uHTS; CRF-induced calcium fluorescence; inhibition, % at 11.8 µM; 0.59% of 350,000 active; AID 588475, 2011;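 active = inhibition of the ligand-induced calcium signal above about 50% at the single tested concentration, limit read from the data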
MEKK2wt confirm = modulators of MEK5 binding to wildtype MEKK2, confirmation, biochemical, single concentration, multiplex bead flow cytometry; Alexa488-MEK5 binding to MEKK2 WT; actives lie on both sides; 2.4% of 5,900 active; AID 1892, 2009; shares compounds with MEKK3 PB1 HTS; binding response (% of control), % at 10 µM; in the data active = binding response below about 16% or above about 210%; inactive = in between
MEKK2mut confirm = mutant MEKK2 PB1-MEK5 binding signal retest – biochemical, single concentration, multiplex bead flow cytometry, confirmation | shares compounds with MEKK3 PB1 HTS | Alexa488-MEK5 binding to MEKK2 mutant | percent response, % at 10 µM | 2% of 5,900 active | AID 1893, 2009; in the data active = percent response mostly above about 71%, no sharp cut-off; inactive = mostly below about 38%;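 also: higher means compound restores mutant binding toward wildtype level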
MEKK3 confirm = MEKK3 wild-type PB1 binding to MEK5, inhibitors, confirmation, biochemical, bead multiplex flow cytometry, single concentration, wildtype; Alexa488-MEK5 binding to MEKK3; active compounds read low; 1.8% of 5,900 active; shares compounds with MEKK3 PB1 HTS; binding response (% of control), % at 10 µM;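 active = binding response below 72% of control, or above a set upper limit, though filed actives all read lower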;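 also: 100% = DMSO only wells and 0% = binding blocked by excess unlabeled MEK5; lower values mean stronger disruption of MEK5 binding to MEKK3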
The depositor's hits bear a star; i = inactive; . = not tested or not shown; [ ] = dose if it differs, or a comment. The list is not random: actives were taken first. Their share in the collection is about 2.9%.

SMILES	MEKK3 PB1 HTS	MEKK2 mut-MEK5	MEKK2 WT-MEK5	CRFBP-R2 agonist	ABCB6 inh 2	CRFBP-R2 block	MEKK2wt confirm	MEKK2mut confirm	MEKK3 confirm
CCNC(=S)N/N=C1\C(=O)c2cccc3cccc1c23	108	8	113	-1	110	12	.	.	.
Cc1cccc(C)c1NS(=O)(=O)c1ccc(NC(=O)c2ccc(Cl)c([N+](=O)[O-])c2)cc1	140*	1	115	1	99	-18	100	-2	101
Cc1ccc(NS(=O)(=O)c2cc([N+](=O)[O-])ccc2N/N=C/c2sc(N3CCOCC3)nc2-c2ccccc2)c(C)c1	10*[inhibitor]	49	.	19	i	21	106	3	102
Cc1ccc(NC(=O)COc2ccc(N(C)S(=O)(=O)c3ccc(F)cc3)cc2)cc1	.	.	.	1	94	0	.	.	.
Cc1ccc(Cn2c(=N)n(CC(O)COc3ccccc3)c3ccccc32)cc1 (stereo not given)	109	13	134*	0	96	-16	131	17	105
O=C(Nc1ncccc1O)c1ccc(Oc2ccccc2)cc1	91	-11	92	0	96	3	.	.	.
COc1ccc2c(c1OC)C(=O)OC2	108	2	99	-1	101	0	.	.	.
CN(C)CCN(C(=O)c1ccc2ccccc2c1)c1nc2cc3c(cc2s1)OCCO3	102	13	125	0	99	-15	.	.	.
COc1ccc(S(=O)(=O)N2CCCCCC2)cc1NC(=O)Cc1ccccc1F	75*[inhibitor]	-19	79	3	101	-8	104	0	102
COc1ccc(C2c3c(ncn(CCCO)c3=N)Oc3ccc4ccccc4c32)cc1OC (stereo not given)	98	15	118	6	100	-13	.	.	.
CCN(CC)S(=O)(=O)c1cccc(NC(=O)Nc2cccc(C(F)(F)F)c2)c1	102	20	219*	13	89	26	183	45	104
Cc1ccc(N(CN2C(=O)NC(C)(C)C2=O)CN2C(=O)NC(C)(C)C2=O)cc1	2.0*[inhibitor]	-16	2.0*[inhibitor]	-2	94	-15	101	-4	99
COc1ccc2[nH]c(C)c(-c3csc(N)n3)c2c1	117	27*	118	0	103	9	101	0	101
Cc1ccc2c(c1)cc(C(=O)NCc1ccccc1)n2C	108	2	106	-1	98	6	.	.	.
O=C1c2cccc3cccc(c23)C(=O)N1c1ccc(O)cc1	104	4	106	-1	102	1	.	.	.
N#Cc1c(N)sc(=S)c2c1CCCC2	87	-9	66*[inhibitor]	-5	120	-8	92	-1	104
CCNC(=O)CSc1nnc(C2CC2)n1-c1ccccc1	106	8	101	-1	99	-13	.	.	.
CCOC(=O)C1=CNS(=O)(=O)NC1c1ccc(C[C@H](NC(=O)CNC(=O)CCc2ccccc2)C(N)=O)cc1 (stereo not given in full)	.	.	.	-3	99	-4	.	.	.
O=C(Nc1nnc(SCCN2CCOCC2)s1)C1CC(=O)N(c2ccc(F)cc2)C1 (stereo not given)	106	8	108	1	102	-4	.	.	.
CCOC(=O)C1=C(C)NC(=O)NC1c1ccc(OCC(=O)Nc2ccccc2)c(OC)c1 (stereo not given)	102	0	105	2	101	4	.	.	.
CCN1CCc2nc(NC(=O)CC(c3ccccc3)c3ccccc3)sc2C1	109	44*	183*	2	96	-6	194	51	110
C#CCOCCOCCOCCNc1nc(N2CCN(C(=O)[C@H](Cc3ccc(O)cc3)n3cc([C@@H](N)CC(C)C)nn3)CC2)nc(N2CCN(C(=O)[C@H](Cc3ccc(O)cc3)n3cc([C@@H](N)CC(C)C)nn3)CC2)n1	96	69*	188*	.	.	.	227*	95*	113
O=C(NCc1ccc(F)cc1)C1CC(=O)N(CCc2ccccc2)C1 (stereo not given)	2.0*[inhibitor]	-69	3.0*[inhibitor]	-2	102	-64	106	5	103
COCCN(C(=S)Nc1cccc(C)c1)C(C)c1cccs1 (stereo not given)	117	1	107	-2	96	29	.	.	.
CN1CCN(c2nc(Nc3ccc(F)cc3)nc(Nc3ccc(F)cc3)n2)CC1	113	33*	145*	4	98	-23	137	16	104
SMILES	MEKK3 PB1 HTS	MEKK2 mut-MEK5	MEKK2 WT-MEK5	CRFBP-R2 agonist	ABCB6 inh 2	CRFBP-R2 block	MEKK2wt confirm	MEKK2mut confirm	MEKK3 confirm
CCOc1cc(C(=O)Nc2cc3c(cc2N2CCOCC2)n(C)c(=O)n3C)cc(OCC)c1OCC	102	4	103	0	97	-4	.	.	.
CCN(CC)CCOC(=O)c1ccc(N/C=C(/C#N)c2nc(-c3cccc(OC)c3)cs2)cc1	31*[inhibitor]	-14	93	0	100	7	78	-38	26*
O=C(CCl)Nc1cc(S(=O)(=O)N2CCCCCC2)ccc1Cl	130*	0	100	3	86	18	107	2	106
COCCNC(=S)N(CCc1c(C)[nH]c2ccc(Cl)cc12)Cc1cccnc1	107	24*	124	-1	96	-4	115	1	100
CC(=O)N1CCc2cc(Br)cc(S(=O)(=O)N3CCC(C(=O)O)CC3)c21	97	3	98	1	98	-2	.	.	.
COc1ccc(NC(=S)NCc2cccnc2)cc1OC	97	-1	97	0	99	4	.	.	.
CCOC(=O)C1CCN(C(=O)Cn2c(=O)c3cccn3c3cccnc32)CC1	106	8	108	-1	97	6	.	.	.
CC(C)CCNCC(O)CON=C1c2ccccc2-c2ccccc21 (stereo not given)	98	2	161*	1	101	-21	144	21	104
CC(=O)c1ccc(NC(=O)CSc2nnc3ccc(-c4ccccn4)nn23)cc1	.	.	.	-2	97	-7	.	.	.
Cn1c(=O)oc2cc(S(=O)(=O)NCc3ccc(Cl)cc3)ccc21	0.0*[inhibitor]	-57	-6.0*[inhibitor]	-1	100	7	93	-9	100

Source: PubChem BioAssay
